Data published in the OligoGym collection.

What follows are sequences tested against TXNDC17 (assay: pooled miR-30 sensor sort-seq; sequence = guide strand). Conditions: shRNA.
Also: reference of the scale not given here.

Sequence	sensor-assay potency score (higher = more potent)
TTACTTTCAAGTTTTTTCTGAA	0.123
TAGATGAACACACATCCTTCAC	-0.655
TTTTCTGAAGTCATTATTTGGA	-0.354
TAAGTAGTGTAGGCACTGCTGT	-0.733
TTTCTGAAGTCATTATTTGGAT	-0.595
ATTGATACTAGAACAAATCAGG	-0.62
AGTAGATGAACACACATCCTTC	-1.77
AAGACACTCAGATTCTACCAGT	-0.12
TTTTTCTGAAGTCATTATTTGG	-1.37
TTAAGTAGTGTAGGCACTGCTG	-0.868
TTCTGAAGTCATTATTTGGATC	-0.868

The sequences below were run against TXNDC2 in the same assay as above. Conditions: shRNA.

Sequence	sensor-assay potency score (higher = more potent)
TTGGGGATGTCAATCTCCTTGG	-0.981
TTCCAAGAACTCTAGGGCCAGG	-1.16
TTTTTTATAAAACTGAAAGGTT	-0.527
TTCTTCTGAGGACTTGGGGAGG	-1.18
TTCTTCTTCAGGCTTTAGGATG	-1.62
TTTTTCTGAGGACTTGGGGAGG	-1.18
TTTCCAAGAACTCTAGGGCCAG	-0.912
TTTTATAAAACTGAAAGGTTGG	-0.0568
TCTTCTAGGGACTTGGGGCTGT	-0.62
TCTTCTGAGGACTTGGGGCTGT	-0.284
TAGGATGTCACCCTCCTTGGAT	-0.739
AAGAATGGTCTGATGGTCCTGC	0.56

The sequences below were run against UBA1 in the same assay as above. Conditions: shRNA.

Sequence	sensor-assay potency score (higher = more potent)
TTGGTGAGCACCACCACCTGGA	0.0519
TATAGTACTGGTGACGTGGTGC	0.491
TTCTTGAGCAGCTCACAGCCAA	-0.992
TTCTCTTGCAGGTCTGAGCCAA	-0.695
ATTCTTGTAGGAGTCAAGCTGT	0.0651
TTTAACTTCGTGACATCCCAGG	-0.746
TTGACATCAAAGGTGAGCGGGT	-0.267
TACTTTGACCTGACTGACGATG	-0.507
TTCTTAGGTACTTTGACCTGAC	0.097
TATGTCTGCTTCACTGCCGTTC	-0.544
TTCCGGTAGTAGACACAGCGGC	-0.978
TTAGGTACTTTGACCTGACTGA	-0.00997

What follows are sequences tested against UBA3 in the same assay as above. Conditions: shRNA.

Sequence	sensor-assay potency score (higher = more potent)
TTGAATAGTACAGTCTGTGGGG	0.37
TTGCAGAGAAGCACTATTGGTT	-0.184
ATCTACATCATTAAACACCAAG	-1.38
TTGGATCTAAGACACCATCTTC	0.0215
